In PubChem BioAssay (EPA / NIEHS):
Where “and” joins values, the source holds several entries; their conditions need not be identical. Equal entries are not always repeated. Inconclusive results are not listed. The source holds several records for some structures; these can differ, active in one and inactive in another. Calls of active or inactive are those of the source. The calls were made as follows, unless noted: active = hit-call score of the fitted dose curve at least 0.9, where 1 is the maximum; inactive = score below 0.9.

Key:
[1] = target: Retinoic acid receptor RXR-alpha (Homo sapiens) (UniProt P19793); experiment: OT_NURR1_NURR1RXRa_1440: Odyssey Thera (OT) 24-hour HEK293T Protein Complementation Assay for Nurr1/retinoid X receptor (RXR) (AID 2283386; active = hit-call score of the fitted dose curve at least 0.9, where 1 is the maximum)
Outline: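 Measured as fluorescence from a reconstituted split reporter, this 24 h HEK293T complementation assay scores compound-induced gain of Nurr1/RXRα association relative to DMSO.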

[2] = target: Peroxisome proliferator-activated receptor gamma (Homo sapiens) (UniProt P37231); experiment: OT_PPARg_PPARgSRC1_0480: Odyssey Thera (OT) 8-hour Protein-Complementation Assay for Peroxisome Proliferator-activated Receptor Gamma / SRC-1 Co-activator (AID 2283387; active = hit-call score of the fitted dose curve at least 0.9, where 1 is the maximum;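 also: nuclear to cytoplasmic split Venus YFP fluorescence ratio reporting PPARg SRC-1 interaction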)
Outline: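 Read-out: 488 nm N/C fluorescence ratio from complemented Venus YFP fragments, ≥350 cells per image, gain-of-signal fitted against DMSO baseline. Fusions of PPARg/SRC-1 with IFP1/IFP2 expressed transiently in HEK293T; compounds applied 8 h.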

[3] = target: Peroxisome proliferator-activated receptor gamma (Homo sapiens) (UniProt P37231); experiment: OT_PPARg_PPARgSRC1_1440: Odyssey Thera (OT) 24-hour Protein-Complementation Assay for Peroxisome Proliferator-activated Receptor Gamma/ SRC-1 Co-activator (AID 2283388; active = hit-call score of the fitted dose curve at least 0.9, where 1 is the maximum;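 also: nuclear to cytoplasmic ratio of reconstituted Venus YFP fluorescence in fixed imaged cells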)
Outline: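 Readout: nuclear-to-cytoplasmic 488 nm fluorescence ratio, ≥350 cells per image, 8 images per well, after 24 h compound exposure of HEK293T expressing PPARg/SRC-1 split-YFP fusions. Activity fitted in positive direction against DMSO.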

[4] = read-out: Tumor necrosis factor receptor superfamily member 6 (Homo sapiens) (UniProt P25445); experiment: LTEA_HepaRG_FAS: Life Technologies and Expression Analysis (LTEA) Assay for Fas cell surface death receptor (FAS) using HepaRG (AID 2283447); conditions: mRNA level, 48 h; actives raise or lower the signal
Outline: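 FAS transcript level was measured by TaqMan qRT-PCR against three housekeeping genes after 48 h chemical exposure. Cells were HepaRG, 0.5% DMSO vehicle, with a top concentration of 100 uM and half-log dilutions over eight points, in duplicate.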

[5] = read-out: Fatty acid synthase (Homo sapiens) (UniProt P49327); experiment: LTEA_HepaRG_FASN: Life Technologies and Expression Analysis (LTEA) Assay for Fatty Acid Synthase (FASN) using HepaRG (AID 2283448); conditions: mRNA level, 48 h; actives raise or lower the signal;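 as to AC50: differentiated human HepaRG liver cells in serum-free induction medium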
Outline: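 Transcript-level assay: HepaRG liver cells are treated for 48 h across an eight-point range topping at 100 uM, and FASN mRNA, normalized to three housekeeping genes, is compared with DMSO controls in both directions.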

[6] = read-out: Cyclin D2 (CCND2), CCND2 (gene 894); experiment: LTEA_HepaRG_CCND2: Life Technologies and Expression Analysis (LTEA) Assay for Cyclin D2 (CCND2) using HepaRG (AID 2283449); conditions: mRNA level, 48 h; actives raise or lower the signal
Outline: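 Read-out is CCND2 mRNA level measured by qRT-PCR in human HepaRG liver cells and normalised to three housekeeping genes. Chemicals were applied for 48 h at up to 100 uM, with gain or loss fitted relative to 0.5% DMSO.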

[7] = read-out: Cyclin Dependent Kinase Inhibitor 1A (CDKN1A), CDKN1A (gene 1026); experiment: LTEA_HepaRG_CDKN1A: Life Technologies and Expression Analysis (LTEA) Assay for Cyclin Dependent Kinase Inhibitor 1A (CDKN1A) using HepaRG (AID 2283450); conditions: mRNA level, 48 h; actives raise or lower the signal
Outline: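 HepaRG, 48 h dosing, 8-pt half-log series from 100 uM top, 0.5% DMSO vehicle, duplicates. Readout: TaqMan qRT-PCR of CDKN1A transcript, housekeeping-normalized (ACTB, GAPDH, POLR2A). Up/down curve fit relative to DMSO.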

[8] = read-out: Cyclin D1 (CCND1), CCND1 (gene 595); experiment: LTEA_HepaRG_CCND1: Life Technologies and Expression Analysis (LTEA) Assay for Cyclin D1 (CCND1) using HepaRG (AID 2283451); conditions: mRNA level, 48 h; actives raise or lower the signal;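 as to AC50: differentiated human HepaRG liver cells in serum-free induction medium; TaqMan qRT-PCR transcript level normalised to ACTB GAPDH and POLR2A housekeeping genes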
Outline: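 qRT-PCR (Fluidigm 96.96 array) read-out of transcript level, housekeeping-normalized (ACTB/GAPDH/POLR2A). HepaRG cells, 48 h chemical exposure, 8-point half-log series from 100 uM, 0.5% DMSO vehicle; gain or loss relative to DMSO baseline.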

[9] = read-out: catalase (CAT), CAT (gene 847); experiment: LTEA_HepaRG_CAT: Life Technologies and Expression Analysis (LTEA) Assay for catalase (CAT) using HepaRG (AID 2283452); conditions: mRNA level, 48 h; actives raise or lower the signal
Outline: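 Expression of CAT was quantified by TaqMan qRT-PCR with ACTB/GAPDH/POLR2A normalization after 48 h chemical exposure of HepaRG. Eight-point half-log series, top 100 uM, in 0.5% DMSO; gain or loss fitted against vehicle.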

[10] = read-out: flavin-containing dimethylaniline monooxygenases 3 (FMO3), FMO3 (gene 2328); experiment: LTEA_HepaRG_FMO3: Life Technologies and Expression Analysis (LTEA) Assay for flavin-containing dimethylaniline monooxygenases 3 (FMO3) using HepaRG (AID 2283453); conditions: mRNA level, 48 h; actives raise or lower the signal
Outline: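 HepaRG, 48 h exposure, 8-pt half-log series from 100 uM, 0.5% DMSO vehicle, duplicates; FMO3 transcript by Fluidigm TaqMan qRT-PCR, housekeeping-normalized; gain/loss fit vs DMSO.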

[11] = CEETOX_H295R_OHPREG: CeeTox H295R High-throughput Steroidogenesis Assay for OH-Pregnenolone (OHPREG) (AID 2283434); conditions: actives raise or lower the signal
Outline: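 Hormone levels in spent medium were measured by tandem mass spectrometry following liquid-liquid extraction. Cells (H295R) had been forskolin-stimulated (10 uM, 48 h) before a 48 h chemical exposure at 0.1% DMSO, with activity fitted in both directions against DMSO.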

[12] = CEETOX_H295R_OHPROG: CeeTox H295R High-throughput Steroidogenesis Assay for OH-Progesterone (OHPROG) (AID 2283435); conditions: actives raise or lower the signal;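 as to AC50: human adrenal H295R cells primed 48 h with 10 µM forskolin; 17alpha-hydroxyprogesterone secreted into medium measured by HPLC-MS/MS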
Outline: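 Secreted 17alpha-hydroxyprogesterone is read by tandem MS from media of forskolin-primed H295R cells dosed with chemical for 48 h. Activity is fitted in both directions against DMSO baseline; cytotoxic concentrations are re-tested diluted.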

[13] = CEETOX_H295R_ANDR: CeeTox H295R High-throughput Steroidogenesis Assay for Androstenedione (ANDR) (AID 2283436); conditions: actives raise or lower the signal;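 also: human H295R adrenal cells exposed for 48 h with androstenedione measured in medium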
Outline: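 Read-out is androstenedione secreted into medium, measured by tandem mass spectrometry after liquid-liquid extraction. Cells were H295R, dosed for 48 h per modified OECD 456; activity fitted in both directions relative to DMSO.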

[14] = CEETOX_H295R_CORTIC: CeeTox H295R High-throughput Steroidogenesis Assay for Corticosterone (CORTIC) (AID 2283437); conditions: actives raise or lower the signal;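 also: corticosterone secreted into medium quantified by mass spectrometry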;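 as to AC50: human H295R adrenal cells prestimulated with forskolin before chemical exposure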
Outline: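 Corticosterone secreted into medium is measured by reverse-phase HPLC with tandem MS following liquid-liquid extraction. Cells are forskolin-stimulated (10 uM, 48 h) before 48 h test exposure; activity fitted in both directions against DMSO.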

[15] = CEETOX_H295R_CORTISOL: CeeTox H295R High-throughput Steroidogenesis Assay for Cortisol (AID 2283438); conditions: actives raise or lower the signal;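 also: cortisol secreted into medium quantified by LC-MS/MS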
Outline: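 Human adrenocortical H295R cells (passage ≤10) received test chemicals for 48 h after forskolin priming. Secreted cortisol was measured by LC-MS/MS.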

[16] = CEETOX_H295R_DOC: CeeTox H295R High-throughput Steroidogenesis Assay for DOC (AID 2283439); conditions: actives raise or lower the signal
Outline: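 Secreted DOC was quantified from H295R media by HPLC-MS/MS after 48 h chemical exposure following 48 h forskolin (10 uM) prestimulation. Values were fitted in both directions relative to DMSO, the negative control and baseline.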

[17] = CEETOX_H295R_ESTRADIOL: CeeTox H295R High-throughput Steroidogenesis Assay for Estradiol (AID 2283440); conditions: actives raise or lower the signal;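 also: estradiol secreted into medium quantified by LC-MS/MS after dansyl derivatisation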
Outline: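 H295R, 48 h forskolin (10 uM) prestim → 48 h compound, 0.1% DMSO final. Estradiol in medium: MTBE extraction, dansyl chloride derivatization, LC-MS/MS. Fit bidirectional vs DMSO baseline; MTT viability in same wells.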

Measured: AC50

Sequence of Fatty acid synthase (Homo sapiens) (P49327 whole entry, looked up): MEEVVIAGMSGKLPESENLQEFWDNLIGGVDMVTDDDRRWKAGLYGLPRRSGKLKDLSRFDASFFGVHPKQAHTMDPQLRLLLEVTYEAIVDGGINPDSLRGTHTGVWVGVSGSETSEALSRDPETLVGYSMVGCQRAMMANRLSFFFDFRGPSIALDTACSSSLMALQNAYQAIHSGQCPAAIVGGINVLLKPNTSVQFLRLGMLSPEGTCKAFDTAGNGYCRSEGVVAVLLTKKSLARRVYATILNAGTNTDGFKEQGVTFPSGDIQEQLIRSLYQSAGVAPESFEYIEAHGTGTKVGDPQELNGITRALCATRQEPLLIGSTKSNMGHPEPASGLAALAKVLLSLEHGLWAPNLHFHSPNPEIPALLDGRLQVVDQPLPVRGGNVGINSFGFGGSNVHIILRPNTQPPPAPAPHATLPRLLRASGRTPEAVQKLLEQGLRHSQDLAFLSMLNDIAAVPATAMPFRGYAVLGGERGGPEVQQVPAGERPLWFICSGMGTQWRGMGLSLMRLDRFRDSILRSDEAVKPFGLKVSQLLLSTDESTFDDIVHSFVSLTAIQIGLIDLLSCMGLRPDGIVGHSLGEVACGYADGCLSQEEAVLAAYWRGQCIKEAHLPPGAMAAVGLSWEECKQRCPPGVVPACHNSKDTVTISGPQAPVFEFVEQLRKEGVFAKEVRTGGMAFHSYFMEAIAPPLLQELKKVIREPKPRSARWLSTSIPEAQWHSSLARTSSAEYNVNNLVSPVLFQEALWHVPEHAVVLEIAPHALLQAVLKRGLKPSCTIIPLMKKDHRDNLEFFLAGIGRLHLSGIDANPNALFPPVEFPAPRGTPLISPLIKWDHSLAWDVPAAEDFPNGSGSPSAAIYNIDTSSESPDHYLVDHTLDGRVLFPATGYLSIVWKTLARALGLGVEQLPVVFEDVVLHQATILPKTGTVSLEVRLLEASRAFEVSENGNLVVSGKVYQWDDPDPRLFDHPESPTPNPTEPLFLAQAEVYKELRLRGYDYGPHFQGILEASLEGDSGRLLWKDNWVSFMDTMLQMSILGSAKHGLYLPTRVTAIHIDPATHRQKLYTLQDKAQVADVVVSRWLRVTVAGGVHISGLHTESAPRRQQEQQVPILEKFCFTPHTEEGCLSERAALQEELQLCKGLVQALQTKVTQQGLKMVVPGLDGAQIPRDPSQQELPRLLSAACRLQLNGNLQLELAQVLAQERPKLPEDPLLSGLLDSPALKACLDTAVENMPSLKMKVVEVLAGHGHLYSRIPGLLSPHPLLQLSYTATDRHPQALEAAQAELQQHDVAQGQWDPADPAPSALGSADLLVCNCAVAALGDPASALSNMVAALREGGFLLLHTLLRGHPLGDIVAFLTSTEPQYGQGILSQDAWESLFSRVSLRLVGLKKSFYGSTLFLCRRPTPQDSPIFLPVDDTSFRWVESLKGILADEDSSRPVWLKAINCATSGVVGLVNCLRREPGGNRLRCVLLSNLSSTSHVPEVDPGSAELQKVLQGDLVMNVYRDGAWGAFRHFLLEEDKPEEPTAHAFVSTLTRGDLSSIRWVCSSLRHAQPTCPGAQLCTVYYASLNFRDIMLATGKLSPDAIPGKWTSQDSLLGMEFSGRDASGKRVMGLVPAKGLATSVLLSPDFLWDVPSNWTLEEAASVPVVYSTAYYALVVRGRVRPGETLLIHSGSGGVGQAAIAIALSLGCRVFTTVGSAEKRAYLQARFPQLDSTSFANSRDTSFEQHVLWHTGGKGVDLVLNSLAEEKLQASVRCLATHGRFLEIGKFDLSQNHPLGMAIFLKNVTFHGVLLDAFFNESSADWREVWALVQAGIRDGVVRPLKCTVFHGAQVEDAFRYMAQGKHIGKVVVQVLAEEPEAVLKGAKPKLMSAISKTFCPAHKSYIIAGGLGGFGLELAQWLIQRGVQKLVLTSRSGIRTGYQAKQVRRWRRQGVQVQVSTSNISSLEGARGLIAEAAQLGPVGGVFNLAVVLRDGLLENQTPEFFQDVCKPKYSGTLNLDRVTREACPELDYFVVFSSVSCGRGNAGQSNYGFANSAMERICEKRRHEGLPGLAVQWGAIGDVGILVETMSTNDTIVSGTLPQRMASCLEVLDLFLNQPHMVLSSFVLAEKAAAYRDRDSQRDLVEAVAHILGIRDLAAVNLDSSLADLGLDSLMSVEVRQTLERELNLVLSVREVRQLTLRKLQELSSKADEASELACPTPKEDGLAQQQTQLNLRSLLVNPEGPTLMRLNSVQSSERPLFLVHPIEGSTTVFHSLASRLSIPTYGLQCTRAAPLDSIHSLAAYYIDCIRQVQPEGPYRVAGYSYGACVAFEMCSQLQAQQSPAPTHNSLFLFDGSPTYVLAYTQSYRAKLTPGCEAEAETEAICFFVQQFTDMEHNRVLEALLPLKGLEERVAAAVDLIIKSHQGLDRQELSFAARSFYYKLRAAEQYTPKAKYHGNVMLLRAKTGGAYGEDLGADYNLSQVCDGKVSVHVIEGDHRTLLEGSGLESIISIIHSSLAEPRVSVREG
Sequence of Retinoic acid receptor RXR-alpha (Homo sapiens) (P19793 whole entry, looked up): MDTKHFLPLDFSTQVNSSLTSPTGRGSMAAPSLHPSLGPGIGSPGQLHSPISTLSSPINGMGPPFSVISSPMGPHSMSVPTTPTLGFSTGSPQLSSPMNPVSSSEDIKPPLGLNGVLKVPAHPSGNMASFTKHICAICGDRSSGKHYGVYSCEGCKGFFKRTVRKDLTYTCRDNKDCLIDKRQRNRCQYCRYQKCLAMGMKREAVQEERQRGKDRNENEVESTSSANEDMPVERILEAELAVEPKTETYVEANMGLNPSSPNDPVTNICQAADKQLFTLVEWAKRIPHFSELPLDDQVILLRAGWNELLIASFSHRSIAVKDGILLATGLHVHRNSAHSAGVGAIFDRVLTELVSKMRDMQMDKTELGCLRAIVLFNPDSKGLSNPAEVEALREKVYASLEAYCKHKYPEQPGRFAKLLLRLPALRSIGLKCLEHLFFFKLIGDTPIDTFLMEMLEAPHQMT
Sequence of Peroxisome proliferator-activated receptor gamma (Homo sapiens) (P37231 whole entry, looked up, the tested form may be a part): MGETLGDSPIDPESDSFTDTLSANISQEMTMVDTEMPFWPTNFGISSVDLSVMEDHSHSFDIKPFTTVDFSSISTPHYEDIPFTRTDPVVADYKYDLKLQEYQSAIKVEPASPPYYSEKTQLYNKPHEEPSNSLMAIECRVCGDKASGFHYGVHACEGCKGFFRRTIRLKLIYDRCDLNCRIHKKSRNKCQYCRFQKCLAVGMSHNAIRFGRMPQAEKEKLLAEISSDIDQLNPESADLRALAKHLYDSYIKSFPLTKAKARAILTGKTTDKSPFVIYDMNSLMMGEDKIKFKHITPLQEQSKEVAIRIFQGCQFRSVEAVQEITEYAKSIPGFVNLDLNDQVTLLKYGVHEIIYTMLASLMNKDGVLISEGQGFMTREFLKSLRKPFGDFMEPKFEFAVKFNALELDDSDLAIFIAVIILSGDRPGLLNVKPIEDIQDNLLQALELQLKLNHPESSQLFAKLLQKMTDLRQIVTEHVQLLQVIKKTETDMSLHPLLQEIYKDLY

O=P1(N(CCCl)CCCl)NCCCO1 (configuration not stated)
not listed: [11] | [12] | [13] | [14] | [15] | [16] | [17]
inactive: all other assays above

COP(N)(=S)OC
inactive: [11] | [12] | [13] | [14] | [15] | [16]

Cc1cccc(N)c1
not listed: [1] | [4] | [13] | [14] | [15] | [16] | [17]
inactive: all other assays above

O=[N+]([O-])c1ccccc1
inactive: [1] | [2] | [3] | [5] | [6] | [7] | [8] | [9] | [10]

CC(C)Nc1ccc(Nc2ccccc2)cc1
inactive: [11] | [12] | [14] | [15] | [16] | [17]

c1ccc2c(c1)sc1ccccc12
inactive: [2] | [3]

CCOP(=S)(OCC)SCn1nnc2ccccc2c1=O
active: [12] 10 µM
inactive: [11] | [14] | [15] | [16] | [17]

Nc1ccc([N+](=O)[O-])cc1Cl
inactive: [11] | [12] | [13] | [14] | [15] | [16]

COCCOCCO
inactive: [1] | [2] | [3] | [4] | [5] | [7] | [8] | [9] | [10]

CC(Cl)(Cl)C(=O)O
not listed: [11] | [12] | [13] | [14] | [15] | [16] | [17]
inactive: all other assays above

CCCCOCCOP(=O)(OCCOCCCC)OCCOCCCC
inactive: [1] | [2] | [3] | [11] | [12] | [14] | [15] | [16] | [17]

c1ccc(OP(Oc2ccccc2)Oc2ccccc2)cc1
not listed: [13]
inactive: all other assays above

O=C(O)CF
inactive: [2] | [3]

Oc1ccc(I)cc1
active: [12] 18.6 µM
inactive: [11] | [14] | [15] | [16] | [17]

CCCCN(CCCC)SN(C)C(=O)Oc1cccc2c1OC(C)(C)C2
active: [1] 84.7 µM
inactive: [1] | [2] | [3] | [4] | [5] | [6] | [7] | [8] | [9] | [10]

c1ccc2c(c1)Nc1ccccc1S2
active: [11] 6.86 µM and 2.55 µM | [12] 20.4 µM and 25 µM and 18.1 µM | [5] 50 µM | [8] 67.9 µM
inactive: [1] | [2] | [3] | [11] | [17] | [4] | [7] | [9] | [10]

COC(N)=O
inactive: [1] | [2] | [3]

N#Cc1c(-c2ccc(Cl)cc2)[nH]c(C(F)(F)F)c1Br
inactive: [11] | [13] | [17]
active: [12] 0.282 µM | [14] 291 nM | [15] 645 nM | [16] 253 nM

CCCN(CCC)c1c([N+](=O)[O-])cc(C(C)C)cc1[N+](=O)[O-]
active: [1] 80.9 µM | [4] 12.7 µM
inactive: [1] | [2] | [3] | [5] | [6] | [7] | [8] | [9] | [10]

O=C(O)C(Cl)Cl
not listed: [11] | [12] | [13] | [14] | [15] | [16] | [17]
inactive: all other assays above
